According to PubChem BioAssay (NCI):
Compounds without any hit were thinned out: in the full panel of roughly 83,000, 20% have a hit.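 Activity criterion: percent growth below 10, measured after cells in 96-well plates were exposed to a single compound concentration for 48 hours.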 Values without a mark were called inactive. Calls of active or inactive are those of the source.

test system: SF-539 CNS; test: NCI-60 one-dose screen, 48 h (100 = growth as untreated, 0 = no growth, -100 = all killed); conditions: 10 µM

| SMILES | growth |
| --- | --- |
| Nc1nc(N)c(NC(=O)CNc2ccc(C(=O)O)cc2)c(N)n1 | 101% |
| COc1ccc(-c2nn(-c3cccc(NC(=O)c4cc(C(F)(F)F)cc(C(F)(F)F)c4)c3)cc2-c2ccncc2)cc1Cl | 67.4% |
| O=C1/C(=C\c2ccccc2)CN(C(=O)c2ccccc2)C/C1=C\c1ccccc1 | 69.4% |
| COc1ccc(/C=C2/CN(C(=O)c3ccc(C)cc3)C/C(=C\c3ccc(OC)cc3)C2=O)cc1 | 102% |
| COc1ccc(S(=O)(=O)NCCCNc2nccc(-c3c(-c4ccc(F)cc4)nc4sccn34)n2)cc1 | 93.7% |
| COc1ccc(-c2cc(-c3ccc(N(C)C)cc3)c(C#N)c(N3CCCC3)n2)cc1 | 88.8% |
| CCOC(=O)N/N=C\C(C)=N\NC(=O)OCC | 99.9% |
| CN(C)Cc1cn(-c2ncc(-c3ccc(C(F)(F)F)cc3)c(NC3CCCCCC3)n2)nn1 | 99.3% |
| CC(C)=NNc1ncnc2c1ncn2C1OC(CO)C(O)C1O (configuration not stated) | 35.3% |
| O=C(Nc1cccc(-n2cc(-c3ccncc3)c(-c3ccc(O)c(Cl)c3)n2)c1)c1cc(C(F)(F)F)cc(C(F)(F)F)c1 | 56.1% |
| CCCC(F)C(=O)O (configuration not stated) | 102% |
| Nc1nc(Nc2ccccc2)n[nH]1 | 94.2% |
| COc1ccc(-n2c(SCc3cc(OC)c(OC)c(OC)c3)nc3ccc(C)cc3c2=O)cc1 | 77.7% |
| O=C(Nc1ccc(CN2CCc3nc4cc(O)c(O)cc4cc32)cc1)c1ccc(Cl)c(Cl)c1 | 94.2% |
| CCOCCOCCOCCOCCOCCOCCOCCOCCOCCO (tested in a mixture with another compound) | -10.1% (active) |
| CCCCCCc1cc(N=Nc2ccc(S(=O)(=O)Nc3cc(C)nc(C)n3)cc2)c(O)cc1O | 97.1% |
| CCN1CCN(c2nc3ccccc3c3c(=O)c4ccccc4sc23)CC1 | 48% |
| COc1ccc(-c2nn(-c3cccc(NC(=O)Nc4ccccc4)c3)cc2-c2ccncc2)cc1Cl | -59.1% (active) |
| C#Cc1ccc(-n2c(/C=C/c3ccc4ccccc4c3)nc3ncccc3c2=O)cc1 | 70.5% |
| Cc1ccc(S(=O)(=O)Oc2ccc3c4c(c(=O)oc3c2)CCCCC4)cc1 | 39.8% |
| N=C(N)c1ccc(-c2ccc(-c3cccs3)s2)cc1 | 89.5% |
| COc1cc(-c2cc(/C=C/C(=O)c3ccc(N)cc3)[nH]n2)cc(OC)c1OC | -64.1% (active) |
| CCOC(=O)C(NC(=O)C(Cl)Cl)C(O)c1ccccc1 (configuration not stated) | 99.5% |

test system: UACC-257 melanoma; test: as above; conditions: 10 µM

| SMILES | growth |
| --- | --- |
| COc1ccc(-c2csc(NC(=O)CSc3nc(C)c(-c4ccccc4)n3Nc3ccccc3)n2)cc1 | 89.3% |
| Cc1cccc(C)c1NC(=O)c1sc2nc3c(cc2c1N)C(=O)CCC3 | 73.7% |
| CC(=O)CSC(C)=O | 100% |
| S=C1SCC(c2ccccc2)S1 (configuration not stated) | 89.6% |
| CC(=O)N(C)c1ccc(Nc2ccc(Nc3ccc(N(C)C(C)=O)cc3)c3c2C(=O)c2ccccc2C3=O)cc1 | 74.5% |
| COc1ccc(CN2CCC(N3CCCC3=O)c3cc(Cl)ccc32)cc1 (configuration not stated) | 112% |
| CN(C)c1ccc(Cc2ccc(N(C)C)cc2Cl)c(Cl)c1 | 110% |
| Clc1cc2c(c(CSc3nc4ccccc4n4cccc34)c1)OCOC2 | 61.3% |
| CC(=O)n1c(-c2ccc(Cl)c(Cl)c2)cn(-c2ccc(Cl)cc2)c1=O | 57.5% |
| C#Cc1ccc(-n2c(/C=C/c3ccc4ccccc4n3)nc3ncccc3c2=O)cc1 | -72.9% (active) |
| CSc1nn(-c2ccccc2)c2ncnc(Oc3ccccc3)c12 | 107% |
| COc1ccc(-c2nc(-c3nc4cc(Cl)c(F)cc4[nH]3)c3ccccn23)cc1 | 61.9% |
| C/C(=N\Nc1nc2ccccc2s1)c1ccncn1 | 55.6% |
| Nc1cc2c(cc1Cl)-c1ccc([N+](=O)[O-])cc1/C2=N\O | 103% |
| CN(C)CCN1C(=O)c2cccc3cc(N)cc(c23)C1=O | 5.64% (active) |
| CCCCCCNC(=O)Oc1ccc(/C(=C(/CC)Cc2ccccc2)c2ccc(OCCN3CCCCC3)cc2)cc1 | 86.1% |
| Nc1nc(N)c(NC(=O)CNc2ccc(C(=O)O)cc2)c(N)n1 | 103% |
| COc1ccc(-c2nn(-c3cccc(NC(=O)c4cc(C(F)(F)F)cc(C(F)(F)F)c4)c3)cc2-c2ccncc2)cc1Cl | 62% |
| O=C1/C(=C\c2ccccc2)CN(C(=O)c2ccccc2)C/C1=C\c1ccccc1 | 4.53% (active) |
| COc1ccc(/C=C2/CN(C(=O)c3ccc(C)cc3)C/C(=C\c3ccc(OC)cc3)C2=O)cc1 | 98.1% |

| SMILES | growth |
| --- | --- |
| COc1ccc(S(=O)(=O)NCCCNc2nccc(-c3c(-c4ccc(F)cc4)nc4sccn34)n2)cc1 | 67.7% |
| COc1ccc(-c2cc(-c3ccc(N(C)C)cc3)c(C#N)c(N3CCCC3)n2)cc1 | 88% |
| CCOC(=O)N/N=C\C(C)=N\NC(=O)OCC | 92.6% |
| CN(C)Cc1cn(-c2ncc(-c3ccc(C(F)(F)F)cc3)c(NC3CCCCCC3)n2)nn1 | 82.8% |
| CC(C)=NNc1ncnc2c1ncn2C1OC(CO)C(O)C1O (configuration not stated) | 73.9% |
| O=C(Nc1cccc(-n2cc(-c3ccncc3)c(-c3ccc(O)c(Cl)c3)n2)c1)c1cc(C(F)(F)F)cc(C(F)(F)F)c1 | 66.9% |
| CCCC(F)C(=O)O (configuration not stated) | 92.2% |
| Nc1nc(Nc2ccccc2)n[nH]1 | -7.13% (active) |
| COc1ccc(-n2c(SCc3cc(OC)c(OC)c(OC)c3)nc3ccc(C)cc3c2=O)cc1 | 77.3% |
| O=C(Nc1ccc(CN2CCc3nc4cc(O)c(O)cc4cc32)cc1)c1ccc(Cl)c(Cl)c1 | 103% |
| CCOCCOCCOCCOCCOCCOCCOCCOCCOCCO (tested in a mixture with another compound) | -7.19% (active) |
| CCCCCCc1cc(N=Nc2ccc(S(=O)(=O)Nc3cc(C)nc(C)n3)cc2)c(O)cc1O | 102% |
| CCN1CCN(c2nc3ccccc3c3c(=O)c4ccccc4sc23)CC1 | 73.9% |
| COc1ccc(-c2nn(-c3cccc(NC(=O)Nc4ccccc4)c3)cc2-c2ccncc2)cc1Cl | -32.9% (active) |
| C#Cc1ccc(-n2c(/C=C/c3ccc4ccccc4c3)nc3ncccc3c2=O)cc1 | 13% |
| Cc1ccc(S(=O)(=O)Oc2ccc3c4c(c(=O)oc3c2)CCCCC4)cc1 | 32% |
| N=C(N)c1ccc(-c2ccc(-c3cccs3)s2)cc1 | 34.6% |
| COc1cc(-c2cc(/C=C/C(=O)c3ccc(N)cc3)[nH]n2)cc(OC)c1OC | 29.2% |
| CCOC(=O)C(NC(=O)C(Cl)Cl)C(O)c1ccccc1 (configuration not stated) | 105% |
